Source: PubChem BioAssay (National Center for Advancing Translational Sciences (NCATS))
This is a sample that favours compounds with a hit; in the whole collection about 11% have one here.
AMA1-RON2 inh: inhibitors of Plasmodium falciparum AMA1-RON2 interaction; 360,000 tested, 0.2% active; AlphaScreen AMA1-biotinylated RON2 peptide binding; Potency, µM (highest dose often 58.2 µM), for the others: at the highest dose activity change, negative = inhibition, usual class: inhibitors;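 also: 0% = vehicle wells and -100% = peptide control; nearly all actives have a fitted effect of over 45% in size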
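AMA1 (3D7) with his tag at 25 nM final met compounds first, then biotinylated RON2 peptide at 25 nM; detection used donor plus acceptor beads, 10 µg/mL apiece, read by AlphaScreen after 30 min at room temperature.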
Pf growth 48h: inhibits P. falciparum growth in the first generation, 48 h; Potency, µM (titrated, usually from 28.7 µM), for the others: top-dose activity change, negative = inhibition, most hits filed as inhibitors; AID 504832; P. falciparum luciferase growth in erythrocytes, 48 h; 310,000 tested, 5.9% active
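Luciferase-expressing parasites in RBCs, 2% Hct / 0.1% parasitemia final; RPMI 1640 + 0.5% Albumax; 37 C, 5% CO2, one generation; luminescence read-out, lower signal = inhibition.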
Pf growth 96h: P. falciparum growth inhibition at 96 hour, primary screen for plastid delayed-death inhibitors; AID 504834; P. falciparum luciferase reporter growth, 96 h; 320,000 tested, 6.9% active; Potency, µM (titrated, usually from 28.7 µM), without a hit: top-dose activity change, negative = inhibition, actives largely listed as inhibitors
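Erythrocytes infected with luciferase-expressing P. falciparum were dispensed at 2% hematocrit and 0.05% parasitemia (final), then incubated with compounds 96 hours at 37 C in 5% CO2. Luminescence after detection reagent addition reported growth.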
HCV inh: blocks hepatitis C virus. Huh7.5.1 HCVcc-Cre infection, luciferase reporter, 44 h. Potency, µM (titrated, usually from 41.8 µM), inactives show at the highest dose activity change, negative = inhibition, usual class: inhibitors. 340,000 tested, 3.4% active. AID 651820
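Compounds are dispensed onto cells plated 4 h earlier at 1,000 per well, with HCVcc-Cre virus (about 0.5 moi) added next. Following 44 h of culture, luminescent signal is measured for 15 sec after 15 min with substrate at room temperature.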
An asterisk follows results filed as active; ? = inconclusive; . = no result given; [ ] = dose if it differs, or a comment. Calls follow the shape of the dose curve; as a rule, active = well fitted curve in the direction sought with a large enough effect; inconclusive = small, poorly fitted or top-dose-only effect, or another doubt; inactive = no such curve, though single readings can be large; an effect the other way counts as inactive or inconclusive. Unless noted, % is scaled to controls: 0 for no effect and ±100 for the full control effect; potency is read from the fitted curve at half-maximal effect.

SMILES	AMA1-RON2 inh	Pf growth 48h	Pf growth 96h	HCV inh
Cn1c(CNC(=O)c2ccco2)nnc1SCC(=O)N1CCN(c2ccccc2F)CC1	8.2%	?	?	4.3%
Cc1ccc(N/C(N)=N/c2nc(C)cc(C)n2)cc1	12.9%	?	32.7%	10.5%
O=C(Nc1cccc(S(=O)(=O)N2CCCCC2)c1)C1CC(=O)N(Cc2ccccc2)C1 (stereo unspecified)	-3.8%	13.1µM*	?	-25.3%
CCCCn1c(N)c(N(CCC(C)C)C(=O)CCCc2nc3ccccc3s2)c(=O)[nH]c1=O	-3.6%	-6.0%	14.7µM*	0.5%
Cc1cc(C)c(N(CC(=O)NC(C)(C)C)C(=O)CNC(=O)c2cccs2)c(C)c1	15.0%	?	7.4%	11.7%
COc1ccc(-c2nnc(SCC(=O)Nc3ccc4c(c3)OCCO4)n2N)cc1OC	-11.8%	3.3%	?	-12.0%
CCCCN(C(=O)CSc1nc2ccccc2s1)c1c(N)n(CCCC)c(=O)[nH]c1=O	18.3%	.	.	-2.3%
COc1ccc(OC)c(N)c1	?	9.28µM*	16.5µM*	-11.8%
COC(=O)C1=C(c2cccc(OCc3ccccc3)c2)C[C@@H]2CC[C@H]1N2C(=O)NCCc1ccc(F)cc1	-1.6%	7.38µM*	?	?
Cc1cccc(NC(=O)c2cccc(N3C(=O)CCC3=O)c2)c1	-0.6%	52.0%	-10.4%	7.4%
CC(C)(C)NC(=O)CSC(=Nc1ccc(F)cc1)NC#N	-16.7%	24.8%	-1.3%	-1.6%
O=C1/C(=C\c2ccncc2)N2CCC1CC2	0.0%	-0.3%	2.1%	-1.7%
COc1ccc(NC(=O)c2cccc(N3C(=O)C4C5C=CC(C5)C4C3=O)c2)cc1 (stereo unspecified)	7.4%	-6.3%	16.7%	.
COc1ccc(C2C(C(C)=O)=C(O)C(=O)N2CCc2ccccc2)c(OC)c1 (stereo unspecified)	-1.2%	-0.4%	.	-12.1%
CC(C)N1CCC(N2CCN(CC#Cc3ccccc3)CC2CCO)CC1 (stereo unspecified)	-3.5%	-7.9%	?	-17.7%
CSc1ccccc1C(=O)C1CCCN(Cc2ccncc2)C1 (stereo unspecified)	1.1%	?	1.17µM*	?
CCC(C(=O)NC1CCCC1)N(C(=O)Cn1nnc(-c2ccc(OC)c(OC)c2)n1)C1CCCCC1 (stereo unspecified)	-1.2%	9.28µM*	?	10.2%
COc1ccccc1NS(=O)(=O)c1cccc(NC(=O)C2CC(=O)N(Cc3ccccc3)C2)c1 (stereo unspecified)	-4.4%	?	-25.6%	14.1µM*
C/C(Cl)=C/Cc1c(C)[nH]c2ccc(C)cc2c1=O	?	0.37µM*	11.6%	-16.7%
COc1ccc(NC(=O)CSc2nnc(CNC(=O)COc3ccc(Cl)cc3)o2)c(OC)c1	-13.0%	13.1µM*	9.28µM*	-13.0%
Cc1ccc(NC(=O)Cc2cc(C(=O)O)c3ccccc3n2)c(C)c1	1.9%	?	?	12.6µM*
CC(=O)c1ccc(N(C(=O)Cn2nnc(-c3ccccc3)n2)C(C(=O)NC2CCCCC2)c2ccccn2)cc1 (stereo unspecified)	7.3%[2.32 µM]	-19.5%	9.28µM*	-10.0%
COc1cccc(CNC(=O)C2CCN(S(=O)(=O)c3ccc(-n4cnnn4)cc3)CC2)c1	1.1%	-23.5%	26.6%	2.8%
NC(=S)NNc1ccnc2cc(Cl)ccc12	-3.7%	2.94µM*	?	-29.8%
COC(=O)C(O)(c1ccc(N(C)C(=O)c2ccc(Cl)c(Cl)c2)cc1)C(F)(F)F (stereo unspecified)	17.6%	-5.8%	-2.6%	6.6%
SMILES	AMA1-RON2 inh	Pf growth 48h	Pf growth 96h	HCV inh
CCOc1ccc(/C=N/N2CCN(Cc3ccccc3)CC2)cc1	?	23.8%	0.738µM*	-24.9%
Oc1ccc2ccccc2c1CNc1ccc(Br)cc1	-10.5%	28.6%[0.00184 µM]	1.4%	2.51µM*
COCCNC(=O)c1cn(C)c(=O)c2cc(OC)c(OC)cc12	12.1%	12.6%	8.28µM*	16.5%
O=C(COc1ccc(Br)cc1CO)Nc1ccc(S(=O)(=O)N2CCCCC2)cc1	4.4%	9.28µM*	6.57µM*	?
O=C(CC1SC(=Nc2ccccc2)N(CCO)C1=O)Nc1ccccc1 (stereo unspecified)	19.0%	?	-28.1%	9.5%
CCCCCC(=O)Nc1ccccc1N1CCOCC1	3.4%	-3.7%	23.5%	9.5%
CC/C(=N\NC(=O)c1c[nH]c2ccccc12)c1cccs1	-18.1%	?	13.1µM*	-10.5%
O=S(c1ccc2ccccc2c1)c1cnns1 (stereo unspecified)	15.5%	?	?	?
CC(=O)Nc1ccc(NC(=O)C(C)OC(=O)c2cccc(S(=O)(=O)N3CCCC3)c2)cc1 (stereo unspecified)	-13.2%	21.0%	21.1%	19.4%
O=C(NCc1cccs1)C1C(=O)Nc2ccccc2C(=O)N1C1CCCC1 (stereo unspecified)	4.5%	.	.	.
Cc1c(NC(=O)COc2c(F)c(F)c(F)c(F)c2F)c(=O)n(-c2ccccc2)n1C	8.1%	-5.0%	5.1%	3.5%
CCSc1nc2c(c(=O)[nH]c(=O)n2C)n1C	0.6%	-25.6%	-11.9%	13.0%
CC[C@]12C=CCN3CCC4(c5cc(Br)c(OC)cc5N(C)C4[C@@](O)(C(=O)OC)[C@@H]1OC(C)=O)C32 (stereo partly specified)	0.3%	?	?	12.4%
O=C(CSc1nnc(COc2ccc(Cl)cc2)o1)NC1CCCCC1	1.4%	6.3%	16.5%	-0.9%[8.37 µM]
O=C1CN(C(=O)c2cc([N+](=O)[O-])ccc2Cl)C(c2ccc(F)cc2)c2cc(F)ccc2N1 (stereo unspecified)	-7.8%	?	?	-13.6%
CC(C)[C@H](NC(=O)N1CC(=O)Nc2ccccc21)C(=O)N1CCC[C@H]1C(=O)O	0.4%	54.8%	-27.2%	35.0%
O=c1[nH]c(/C=C/c2ccccc2)c([N+](=O)[O-])c(=O)[nH]1	-1.5%	8.1%	10.4µM*	20.8%
CCN(C(=S)Nc1ccc(Oc2ccccc2)cc1)c1ccccc1	30.3%	5.9%	?	?
Cc1ccc(-c2cc(N)n(-c3ccc(F)cc3)n2)cc1	-21.9%	87.4%	88.2%	-20.6%
COc1ccccc1-c1cn[nH]c1-c1ccc(O)cc1O	98.4%	?	?	?
CNc1cc(-c2cccc(N(C)C)c2)ncn1	12.7%	.	.	.
CN(C)c1nc(NC(C)(C)C)nc(NC(C)(C)C)n1	10.7%	14.7µM*	33.2%	?
C=C1C2=C(C(=O)N1OC)[C@@H](O)[C@@](C)(O)[C@@H](CCCCC)O2	21.1%	.	.	.
N#CCN(CC#N)C(=O)C1c2ccccc2Oc2ccccc21	1.2%	-5.1%	2.94µM*	12.1%
CN(c1ccccc1)S(=O)(=O)c1cccc(NC(=O)C2CC(=O)N(Cc3ccccc3)C2)c1 (stereo unspecified)	-4.0%	?	?	12.6µM*
CC(=O)NC(c1ccco1)c1cc(Cl)c2ccccc2c1O (stereo unspecified)	.	-4.2%	2.5%	.
Cc1cc(NS(=O)(=O)c2ccc(NC(=O)c3oc4ccccc4c3C)cc2)no1	29.9µM*	16.5%	.	6.0%
O=C(c1ccc(Cl)cc1)C1CCCN(Cc2cnn(-c3ccccc3)c2)C1 (stereo unspecified)	?	-20.1%	28.7%	22.4µM*
